Measurements from PubChem BioAssay (EPA / NIEHS).
Inconclusive results are not listed. Activity calls are given as the source filed them. Rule for the calls: active = hit-call score of the fitted dose curve at least 0.9, where 1 is the maximum; inconclusive = response in the unintended direction; inactive = score below 0.9.

Experiments:
[1] = target: Cellular tumor antigen p53 (Homo sapiens) (UniProt P04637); experiment: TOX21_p53_BLA_p2_ratio: Tox21 HCT-116 p53 Agonism Beta-lactamase Assay, Ratio, Phase 2 (AID 2283592)
Cellular tumor antigen p53 (Homo sapiens), sequence (P04637 whole entry, looked up): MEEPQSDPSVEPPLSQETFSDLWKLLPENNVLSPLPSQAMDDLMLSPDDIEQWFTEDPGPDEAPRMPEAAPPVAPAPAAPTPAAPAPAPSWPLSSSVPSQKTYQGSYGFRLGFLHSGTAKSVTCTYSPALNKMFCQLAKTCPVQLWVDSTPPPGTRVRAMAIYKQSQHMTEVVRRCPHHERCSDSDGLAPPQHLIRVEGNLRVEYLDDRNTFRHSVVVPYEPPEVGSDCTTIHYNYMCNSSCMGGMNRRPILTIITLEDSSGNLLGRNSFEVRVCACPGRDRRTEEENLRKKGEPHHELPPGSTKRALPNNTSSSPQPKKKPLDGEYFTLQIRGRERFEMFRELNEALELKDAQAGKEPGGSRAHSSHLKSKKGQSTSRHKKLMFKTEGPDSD
In short: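 First, HCT116 reporter cells settle for 5 h at 37C. Next, DMSO compound solutions are pinned in (217-fold dilution) and left 16 h. Finally, CCF4-AM substrate is loaded 2 h at room temperature and the 460/530 nm ratio read.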

[2] = TOX21_p53_BLA_p3_viability: Viability Assessment in the Tox21 HCT-116 p53 Agonism Beta-lactamase Assay, Phase 3 (AID 2283593);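 note: cells exposed to compound for 16 h before reading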
In short: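 Cellular ATP was quantified by CellTiter-Glo luminescence, read after 30 min at room temperature. Beforehand, HCT116 cells (4000/well) received compound 5 h post-seeding, 217-fold diluted from DMSO, then incubated 16 h at 37C.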

[3] = target: Cellular tumor antigen p53 (Homo sapiens) (UniProt P04637); experiment: TOX21_p53_BLA_p3_ratio: Tox21 HCT-116 p53 Agonism Beta-lactamase Assay, Ratio, Phase 3 (AID 2283596)
In short: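 Cells were seeded at 4000/well, rested 5 h at 37C, then dosed with DMSO compound solutions (217-fold dilution) for 16 h. CCF4-AM substrate was loaded for 2 h at room temperature, and the 460/530 nm emission ratio was fitted for gain of signal versus DMSO.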

[4] = TOX21_p53_BLA_p4_viability: Viability Assessment in the Tox21 HCT-116 p53 Agonism Beta-lactamase Assay, Phase 4 (AID 2283597);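 note: hits lower the luminescence signal meaning cytotoxicity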
In short: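 4000 HCT116 cells per well; 5 h attachment; compounds from DMSO, 217-fold dilution; 16 h at 37C. Then CCF4-AM, 2 h RT, followed by CellTiter-Glo, 30 min RT, luminescence. Decrease = cytotoxicity.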

[5] = target: Cellular tumor antigen p53 (Homo sapiens) (UniProt P04637); experiment: TOX21_p53_BLA_p5_ratio: Tox21 HCT-116 p53 Agonism Beta-lactamase Assay, Ratio, Phase 5 (AID 2283599)
In short: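 Beta-lactamase reporter ratio (blue 460 nm over green 530 nm, 405 nm excitation) after 2 h CCF4-AM loading, in HCT-116 cells exposed 16 h at 37 C to compounds pinned at 217-fold dilution. Increases relative to DMSO baseline scored.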

[6] = TOX21_p53_BLA_p5_viability: Viability Assessment in the Tox21 HCT-116 p53 Agonism Beta-lactamase Assay, Phase 5 (AID 2283600)
In short: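 Decreased CellTiter-Glo luminescence denotes lost viability. Exposure: 16 h at 37C, 5% CO2, with compounds from DMSO stocks diluted 217-fold in wells of 4000 cells.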

[7] = target: Cellular tumor antigen p53 (Homo sapiens) (UniProt P04637); experiment: TOX21_p53_BLA_p4_ratio: Tox21 HCT-116 p53 Agonism Beta-lactamase Assay, Ratio, Phase 4 (AID 2283601)
In short: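 Signal is the blue/green (460nm/530nm) ratio of cleaved versus uncleaved CCF4-AM substrate, read after 2 h substrate loading. Cells were HCT116 carrying the p53-responsive beta-lactamase reporter, dosed 16 h at 37C, 5% CO2; CellTiter-Glo measured in parallel.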

Measured: AC50

O=S(=O)(O)c1cc(I)c(O)c2ncccc12
inactive: [1] | [2] | [3] | [4] | [5] | [6] | [7]

COc1ncnc(NS(=O)(=O)c2ccc(N)cc2)c1OC
inactive: [1] | [2] | [3] | [4] | [5] | [6] | [7]

CCCCCCCCCCCl
inactive: [1] | [2] | [3] | [4] | [5] | [6] | [7]

O=S1(=O)c2cccc3cccc(c23)N1CCCN1CCN(c2ccc(F)cc2)CC1
active: [4] 41.2 µM
inactive: [1] | [2] | [3] | [5] | [6] | [7]

Cc1c(C)c2c(c(C)c1O)CC[C@@](C)(CCC[C@H](C)CCC[C@H](C)CCCC(C)C)O2
inactive: [1] | [2] | [3] | [4] | [5] | [6] | [7]

Nc1cc(C(Cl)=C(Cl)Cl)c(S(N)(=O)=O)cc1S(N)(=O)=O
inactive: [1] | [2] | [3] | [4] | [5] | [6] | [7]

COc1cccc(N(C)C(=S)Oc2ccc3c(c2)CCCC3)n1
inactive: [1] | [2] | [3] | [4] | [5] | [6] | [7]

CC1(CN2CCC(n3c(=O)[nH]c4ccccc43)CC2)OCc2ccccc2-n2cccc21 (stereo unspecified)
inactive: [1] | [2] | [3] | [5] | [6] | [7]
active: [4] 33.3 µM

COc1cc2c(cc1N)oc1ccccc12
active: [7] 66.1 µM
inactive: [1] | [2] | [3] | [4] | [5] | [6]

CCOC(=O)c1c(N)sc2c1CCN(Cc1ccccc1)C2
inactive: [1] | [2] | [3] | [4] | [5] | [6] | [7]

O=C(O)c1nc(=O)[nH]c(=O)[nH]1
inactive: [1] | [2] | [3] | [4] | [5] | [6] | [7]

Oc1ccc(Cc2ccccc2)cc1
inactive: [2] | [3] | [4] | [5] | [6] | [7]
active: [1] 66.5 µM

Cc1cc(S(=O)(=O)O)c(N)cc1Cl
inactive: [1] | [2] | [3] | [4] | [5] | [6] | [7]
